# Screening data from PubChem BioAssay.
# Many of the other results were omitted from the sample, so hits are more common in it than they were.
# IDE exosite inh – exo-site inhibitors of human insulin-degrading enzyme; z-score at 20 µM; 17,000 tested, 6.3% active; purified IDE, FL-6b probe fluorescence polarization; stronger effect = lower value; P14735;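 active = z-score of -3 or lower, meaning strong loss of probe binding signal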;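 note: His-tagged human IDE residues 42-1019 made in E. coli with 30 nM FL-6b probe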
# Target sequence (P14735 42-1019 limits assumed): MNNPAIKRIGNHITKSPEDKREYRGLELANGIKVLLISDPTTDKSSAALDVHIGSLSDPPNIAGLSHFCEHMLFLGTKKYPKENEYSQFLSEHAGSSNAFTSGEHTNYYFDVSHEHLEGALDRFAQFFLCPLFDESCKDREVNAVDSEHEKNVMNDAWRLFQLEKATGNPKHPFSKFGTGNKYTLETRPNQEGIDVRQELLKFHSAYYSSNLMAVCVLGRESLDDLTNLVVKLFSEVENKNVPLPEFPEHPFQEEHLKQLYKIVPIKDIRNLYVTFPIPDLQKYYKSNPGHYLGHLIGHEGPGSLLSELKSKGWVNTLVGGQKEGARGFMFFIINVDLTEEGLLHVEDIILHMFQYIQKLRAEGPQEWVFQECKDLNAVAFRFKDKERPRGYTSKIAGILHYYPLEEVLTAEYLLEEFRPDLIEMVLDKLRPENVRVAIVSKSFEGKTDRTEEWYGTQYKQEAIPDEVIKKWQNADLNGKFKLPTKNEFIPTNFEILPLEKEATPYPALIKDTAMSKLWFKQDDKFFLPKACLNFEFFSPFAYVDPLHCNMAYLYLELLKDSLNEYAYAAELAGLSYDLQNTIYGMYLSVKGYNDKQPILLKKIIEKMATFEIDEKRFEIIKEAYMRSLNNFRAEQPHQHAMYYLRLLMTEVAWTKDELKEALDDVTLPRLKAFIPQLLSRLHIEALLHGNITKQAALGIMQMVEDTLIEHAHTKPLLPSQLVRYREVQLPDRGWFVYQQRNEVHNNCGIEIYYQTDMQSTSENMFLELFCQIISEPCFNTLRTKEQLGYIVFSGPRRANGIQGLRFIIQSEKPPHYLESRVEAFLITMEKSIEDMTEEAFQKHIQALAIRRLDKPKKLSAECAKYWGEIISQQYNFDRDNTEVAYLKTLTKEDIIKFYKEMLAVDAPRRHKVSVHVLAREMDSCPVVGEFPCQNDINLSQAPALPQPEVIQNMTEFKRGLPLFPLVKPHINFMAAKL
# * marks the source's active call; other numbers are inactive results; ! = not confirmed by another sample.
SMILES,IDE exosite inh
O=C(NC[C@H]1N[C@H](CO)[C@@H]1c1ccccc1)C1CCCC1,1.6
C/C=C/c1ccc([C@@H]2[C@@H](CO)N3C(=O)CN(S(=O)(=O)c4ccccc4)C[C@@H]23)cc1,-0.46
CCC(=O)N1CC2(C1)[C@@H](c1ccc(-c3ccccc3C)cc1)[C@H](CO)N2C(=O)CC,-0.68
Cc1ccc(CN2CC(=O)N3[C@@H](CO)[C@H](c4ccc(-c5cccnc5)cc4)[C@@H]3C2)cc1,-3.1*
Cc1cccc(-c2ccc([C@@H]3[C@H](CO)N4CCCCN(S(=O)(=O)c5ccccc5C)C[C@@H]34)cc2)c1,-11*
COc1ccccc1-c1ccc([C@@H]2[C@@H](CO)N3CCCCN(C(=O)NC4CCCC4)C[C@H]23)cc1,-8.4*
COc1ccc2c3c([nH]c2c1)[C@@H](CO)N(S(=O)(=O)c1ccc(C)cc1)CC31CCN(C(=O)Cc2cccnc2)CC1,0.72
O=C(c1ccccn1)N1CC2(C1)[C@H](c1ccccc1)[C@H](CO)N2C(=O)C1CCCCC1,-1.8
Cc1cccc(-c2ccc([C@H]3[C@@H](CO)N4CCCCN(S(=O)(=O)c5ccccc5F)C[C@H]34)cc2)c1,-3.5*
CC[C@@H]1C/C=C\C[C@@H](c2ccc(OC)cc2OC)NC(=O)[C@@H](C)CC(=O)N1,-1.3
CCC(=O)N1CCCCN2[C@H](CO)[C@H](c3ccc(C#Cc4cccnc4)cc3)[C@H]2C1,-3.2*
COc1ccc(CNC(=O)N(C)C[C@H]2OCc3ccccc3-c3c(n(C)c4ccccc34)C(=O)N([C@@H](C)CO)C[C@H]2C)cc1,0.32
COc1ccccc1NC(=O)N1C[C@@H]2N[C@H](C1)C2c1ccc(-c2ccc(C(=O)N(C)C)cc2)cc1 (stereo not given in full),-1.3
Cc1ccccc1-c1ccc([C@@H]2[C@H]3CN(C(=O)Nc4ccc(F)cc4)CCCCN3[C@H]2CO)cc1,-0.34
CCCNC(=O)N1CC2(C1)[C@H](c1ccccc1)[C@@H](CO)N2C(=O)c1cccnc1,-0.36
CO[C@@H](CN(C)C(=O)c1cc(Cl)cc(Cl)c1)[C@@H](C)CN(C(=O)Nc1ccc(F)cc1)[C@H](C)CO,1.4
COCC(=O)N1CCCCN2[C@@H](CO)[C@H](c3ccc(C#Cc4ccc(OC)cc4)cc3)[C@@H]2C1,-3.1*
CCCC#Cc1ccc([C@H]2[C@H]3CN(S(C)(=O)=O)CCCCN3[C@H]2CO)cc1,2.7
COc1ccccc1C#Cc1ccc([C@H]2[C@H](CO)N3CCCCN(CCC(F)(F)F)C[C@@H]23)cc1,-6.1*
Cc1ccccc1-c1ccc([C@H]2[C@@H](CO)N3CCCCN(C(=O)Nc4ccccc4)C[C@H]23)cc1,-8.8*
Cc1ccccc1S(=O)(=O)N1CCCCN2[C@@H](CO)[C@H](c3ccc(-c4cccnc4)cc3)[C@@H]2C1,2.3
Cc1ccccc1-c1ccc([C@H]2[C@@H](CO)N3CCCCN(C(=O)Nc4cccc(F)c4)C[C@@H]23)cc1,-4.4*
C[C@H]1CCCCO[C@@H](CN(C)Cc2ccncc2)[C@@H](C)CN([C@@H](C)CO)C(=O)c2cc(NC(=O)Cc3ccccc3)ccc2O1,1.3
CC(C)C#Cc1ccc([C@@H]2[C@@H](CO)N3C(=O)CN(C(=O)NC4CCCC4)C[C@H]23)cc1,-1
CO[C@H]1CN(C)C(=O)c2cccc(C#N)c2OCC[C@@H]2CC[C@@H](OC)[C@H](CN(C)C(=O)[C@H]1C)O2,1.4
SMILES,IDE exosite inh
O=C(C[C@@H]1CC[C@@H]2NC[C@@H](O)COC[C@H]2O1)Nc1ccc(-c2ccccc2)cc1,0.25
CC(=O)N1CC2(C1)[C@H](c1ccccc1)[C@H](CO)N2C(=O)c1cnccn1,1.5
O=C(C1CCOCC1)N1C[C@@H]2N[C@H](C1)C2c1ccc(-c2ccccc2F)cc1 (stereo not given in full),-3*!
O=C(C[C@@H]1CC[C@@H]2[C@H](COC[C@@H](O)CN2C(=O)CCN2CCCCC2)O1)NCc1ccncc1,1.5
COc1cccc(C#Cc2ccc([C@H]3[C@H](CO)N4C(=O)CN(C(=O)c5ccccc5)C[C@@H]34)cc2)c1,-2.2
CN(C)C(=O)c1ccc(-c2ccc(C3[C@@H]4CN(C(=O)C5CC5)C[C@H]3N4)cc2)cc1 (stereo not given in full),1.4
Cc1cccc(S(=O)(=O)N2C[C@H](O)COC[C@H]3O[C@@H](CC(=O)Nc4ccccc4)CC[C@@H]32)c1,1.7
O=C(C[C@@H]1C[C@@H]2c3cc(NS(=O)(=O)c4ccc(F)cc4)ccc3O[C@@H]2[C@@H](CO)O1)NCCN1CCCCC1,0.36
COc1ccccc1-c1ccc([C@H]2[C@@H](CO)N3CCCCN(C(=O)c4cccnc4)C[C@H]23)cc1,-13*
Cn1cnc(S(=O)(=O)N2CCCCN3[C@H](CO)[C@@H](c4ccc(-c5ccccc5F)cc4)[C@@H]3C2)c1,-11*
CN(C[C@@H]1N[C@H](CO)[C@@H]1c1ccc(-c2cccc(F)c2)cc1)C(=O)CC1CC1,0.85
CC(=O)N1CCCCN2[C@@H](CO)[C@@H](c3ccc(-c4ccc(C)cc4)cc3)[C@@H]2C1,1.1
CO[C@H]1CN(C)C(=O)c2cccc(C#N)c2OCC[C@H]2CC[C@@H](OC)[C@H](CN(C)C(=O)[C@H]1C)O2,0.87
COc1cccc(CN2C[C@@H]3N[C@H](C2)C3c2ccc(-c3ccccc3C)cc2)c1 (stereo not given in full),-4*!
CCCC#Cc1ccc([C@@H]2[C@@H](CO)N3C(=O)CN(C(=O)c4ccccn4)C[C@@H]23)cc1,-0.34
COc1ccc(C#Cc2ccc([C@@H]3[C@@H](CO)N4CCCCN(C(=O)Nc5ccccc5F)C[C@@H]34)cc2)cc1,0.14
COc1ccc(C#Cc2ccc([C@H]3[C@@H](CO)N4C(=O)CN(C(C)=O)C[C@@H]34)cc2)cc1,3.9
O=C(C1CCC1)N1CC(=O)N2[C@H](CO)[C@@H](c3ccc(-c4ccccc4F)cc3)[C@H]2C1,2.4
O=C(Cc1cccnc1)N1CC(=O)N2[C@H](C1)[C@@H](c1ccc(-c3cccc(F)c3)cc1)[C@@H]2CO,-7*
Cc1ccc(OC(=O)N(C)C[C@H]2OCc3ccccc3-c3ccccc3C(=O)N([C@@H](C)CO)C[C@@H]2C)cc1,0.021
C/C=C/c1ccc([C@@H]2[C@@H](CO)N3CCCCN(S(=O)(=O)c4ccccc4)C[C@@H]23)cc1,0.44
CC(C)CC#Cc1ccc([C@H]2[C@H]3CN(S(=O)(=O)c4ccccc4)CC(=O)N3[C@H]2CO)cc1,3.1
O=C(C[C@H]1CC[C@@H]2[C@H](COC[C@@H](O)CN2C(=O)c2cccnc2)O1)NCC1CC1,0.32
C[C@H]1CN([C@@H](C)CO)C(=O)c2cc(NC(=O)Nc3cccc4ccccc34)ccc2O[C@@H]1CN(C)S(=O)(=O)c1cccs1,-0.23
OC[C@@H]1[C@H](c2ccc(C#CC3CCCC3)cc2)[C@H]2CN(CCC(F)(F)F)CCCCN12,2.5
COCC(=O)N1CCCCN2[C@H](C1)[C@@H](c1ccc(-c3ccc(F)cc3)cc1)[C@@H]2CO,1.1
CCCNC(=O)NC[C@H]1[C@@H](c2ccc(C3=CCCC3)cc2)[C@@H](CO)N1C(=O)CC,0.57
O=C(C1CCCC1)N1CC(=O)N2[C@H](C1)[C@H](c1ccc(-c3ccccc3F)cc1)[C@@H]2CO,-2.9
CS(=O)(=O)N1C[C@@H]2N[C@H](C1)[C@@H]2c1ccc(-c2ccccc2)cc1,-0.19
CCCC#Cc1ccc([C@@H]2[C@H](CO)N3CCCCN(S(=O)(=O)CC)C[C@@H]23)cc1,-3*
